Experimental data as given in ChEMBL document CHEMBL3988442, “University of Dundee, Small-Polar-MMV Screening Library” (2021).
Among all 48,000 compounds or so, about 13,000 (27%) showed an effect of 50% or more. The list shows a part of the results.

Tested on: Wolbachia pipientis
Assay: Anti-Wolbachia Cell-Based Screen
Assay type: functional
Set-up: scale not given: in the data most compounds retested in dose-response had high values
Settings: 5 µM

SMILES | Percent Effect [%]
O=C(O)C(F)(F)F.O=C(c1c[nH]cn1)N1CCOCC2(C1)CN(c1ccccc1)C(=O)CO2 (stereo unspecified) | 97.27
CCCN(Cc1cccnc1)C(=O)C1CCCN(C)C1 (stereo unspecified) | -0.4884
Cc1ccc(N2CCCC(N(C)Cc3c(C)noc3C)C2)nn1 (stereo unspecified) | -3.849
CCCc1cc(CNC2CCN(c3cc(C)nc(N)n3)CC2)on1 | 82.71
O=C(CCCc1ccccc1)Nc1cnc(N2CCOCC2)nc1 | -16.01
CN(C)c1ncc(-c2ccc(C(N)=O)cc2)c(C2CNCCO2)n1 (stereo unspecified) | 99.82
CN1Cc2c(C(=O)N3CCOCC3)ncn2-c2ccccc2S1(=O)=O | -2.827
Cc1cnc(N2CCOC(C(=O)NCc3ccccc3)C2)s1 (stereo unspecified) | 138.3
CCn1cc(CN(C)c2nc(C)c3ccc(S(C)(=O)=O)cc3n2)cn1 | -19.68
Cc1ncsc1CN1CC[C@H]2OCC[C@@]2(C(=O)N(C)C)C1 | 3.882
CCC[C@H]1CN(c2nc(CO)cs2)C[C@@H]1NC(=O)C1CCC1 | 94.3
COCC(=O)N1CCCCC1c1nc(N(C)C)ncc1-c1cc(C)no1 (stereo unspecified) | 90.99
Cc1cnn(C2CCCN(C(=O)CCc3c(C)noc3C)C2)c1 (stereo unspecified) | 114.5
Cc1ccc2ncn(CC(O)CN3CCC(C)CC3)c(=O)c2c1 (stereo unspecified) | 8.084
CC(C)n1ncc2c1NC(=O)CSC2C(C)(C)C (stereo unspecified) | 1.885
CNc1cc2c(nn1)CCN(C(=O)c1cccc3c1OCO3)C2 | -1.864
COc1ccc(OC)c(NC(=O)N2CCCC2c2ccco2)c1 (stereo unspecified) | -3.414
COc1ccc(CN)c(OC(F)F)c1.Cl | -5.611
Cc1ccc(CN2CCCC(c3nnc(CN4CCCC4)n3C)C2)s1 (stereo unspecified) | 10.41
CCn1cc(C(=O)NCC2(C(N)=O)CCOCC2)c2ccccc21 | -0.08495
COCc1ncc(CN(CCN(C)C)Cc2ccc(C)s2)cn1 | -7.942
CN(Cc1ccccc1-n1cccn1)C[C@@H]1CCCN2CCCC[C@H]12 | -7.431

SMILES | Percent Effect [%]
Cc1ncc(CN)c(-c2cn(C)c3ccccc23)n1 | 142.3
CCCn1[nH]cc/c1=N\C(=O)CN1CCCC1c1cccn1C (stereo unspecified) | -13.94
Cc1ccc(C)c(OCC(O)Cn2ncc3cnn(C)c(=O)c32)c1 (stereo unspecified) | -5.252
Cn1cc2c(n1)C(COCC1CC1)CN(Cc1ccsc1)C2 (stereo unspecified) | -15.61
CC1CCN(C(=O)C2CCN(S(C)(=O)=O)CC2)c2ccccc21 (stereo unspecified) | 3.869
Cn1cc(C2CCCN2C(=O)CCCOc2ccc(F)cc2F)cn1 (stereo unspecified) | 6.494
COc1ccccc1CN1CC(OC)CN(C(=O)OCC(C)C)CC1=O (stereo unspecified) | 116.7
Cc1ccc(CCN2C(=O)CC[C@H]3CN(Cc4cnn(C)c4)CC[C@H]32)o1 | 42.08
COCC(Nc1ncnc2sc(C)c(C)c12)c1ccnn1C (stereo unspecified) | -1.475
CN(C)Cc1cnc2n1CCN(C(=O)NC1CCCC1)CC2.O=C(O)C(F)(F)F | -15.13
COCc1noc(CN2CC(=O)N(C)c3ccccc3C2=O)n1 | -11.96
O=S(=O)(c1ccccc1)N1CCOC(Cn2ccnc2)C1 (stereo unspecified) | 143.1
CCN(CC)c1ccc(NS(=O)(=O)c2cccnc2)cn1 | 2.803
CC(=O)N1CCC2(CC1)COC(COCc1ccccn1)C2.O=C(O)C(F)(F)F (stereo unspecified) | -3.959
O=C1CN(CC2CC2)Cc2nc(NCc3ccccc3)sc21 | 59.83
NC(=O)c1nnn(-c2ccc(Br)cc2)n1 | 2.849
O=S(=O)(C1CC1)N1CCOC2(CCCN(c3ccccc3)C2)C1 (stereo unspecified) | -6.387
Cn1cncc1-c1nnc([C@H]2CCN(CC3CCCCC3)C2)o1 | -8.237
Cc1nn(CC(=O)N2CCCN(c3cccnn3)CC2)c(C)c1Cl | 1.564
Cc1c(C(=O)N[C@@H]2CC[C@@H](N3CCCC3)[C@@H]2O)[nH]c2ccc(F)cc12 | 79.42
COCC(=O)NCc1cccc(Br)c1 | -15.74
CCc1cnc(N)nc1NCCCn1cc(Cl)cn1 | 12.08

SMILES | Percent Effect [%]
Cc1nc(C(=O)Nc2cc(N3CCNC3=O)ccc2Cl)cs1 | -12.33
CC(NC(=O)CN1C=Nc2ccccc2S1(=O)=O)c1ccccc1 (stereo unspecified) | 1.961
Cc1nccn1-c1cccc(C2CCCN(C(=O)c3cc[nH]n3)C2)n1 (stereo unspecified) | 5.97
COc1cc2c(cc1OC)S(=O)(=O)N(Cc1ccccc1)C2=O | -12.48
CC(CCc1ccccc1)NC(=O)CNCCCN(C)C.O=C(O)C(=O)O (stereo unspecified) | -3.27
Cc1nn(CCC(=O)NC(C(=O)O)c2c(C)n[nH]c2C)c(C)c1C (stereo unspecified) | 9.182
Cc1cnn(CC(C)NCc2c(C)nn(Cc3ccccc3)c2C)c1 (stereo unspecified) | -7.761
CCC(=O)N1CCCN(Cn2nc(C)c(Br)c2C)CC1 | 116.5
COCCCN1CC2(CCCN(c3ncnc4[nH]cnc34)C2)CCC1=O (stereo unspecified) | -3.857
CN(C)S(=O)(=O)N1CCC(Cn2cccn2)CC1 | 2.027
Cl.Cn1nc(C2CCCN(Cc3ccc(F)c(F)c3)C2)c2nccnc21 (stereo unspecified) | 94.15
Cc1nc(COC[C@@]23CCC[C@@H]2CN(Cc2nccs2)C3)cs1.O=C(O)C(F)(F)F | 8.352
O=C(NC1CC1)c1cnc(-c2noc3cc(N4CCCCC4)ccc23)s1 | -8.879
CCOCCC(=O)N(Cc1ccncc1)C(C)CC (stereo unspecified) | -2.407
CNS(=O)(=O)c1ccc(CN(C)Cc2nc3ccc(F)cc3[nH]2)cc1 | 112.9
O=C(NCc1ccco1)c1cccc(CN2CCCC2CO)c1 (stereo unspecified) | -23.86
COc1ccccc1C1Cn2c(C)cnc2CN1Cc1ccc(C)nc1 (stereo unspecified) | 131
COCCN1CCC(CNC(=O)Nc2ccc(-c3ccccc3)cc2)C1 (stereo unspecified) | -0.2028
Cc1ccc(-c2ncc(C(=O)N3CCCN4CCC[C@H]4C3)c(O)n2)cc1 | -8.702
Cc1cccc(CN2CCCC3(CCC(=O)N3CCN(C)C)CC2)n1.O=C(O)C(F)(F)F.O=C(O)C(F)(F)F (stereo unspecified) | 115.9
O=C(Nc1ccc2c(c1)OCO2)N1CCCC1c1ccco1 (stereo unspecified) | -0.7591
CCOc1ccccc1CCNC(=O)NCC(O)c1cccs1 (stereo unspecified) | -11.69
